Reference: ChEMBL document CHEMBL1157539, “Thousands of chemical starting points for antimalarial lead identification” (Nature, 2010)
Several values for one entry are separate records, joined by “and”; a condition that tells them apart may be missing. Equal values may be shown once.

Legend:
Assay type in all cases: functional
Plasmodium falciparum [1] = assay: GSK_TCMDC: Inhibition of Plasmodium falciparum 3D7 in whole red blood cells, using parasite LDH activity as an index of growth. Test compounds present at 2uM
HepG2 = assay: GSK_TCMDC: Percent inhibition of human HepG2 cell line. Test compounds present at 10uM.
Plasmodium falciparum [2] = assay: GSK_TCMDC: Inhibition of Plasmodium falciparum Dd2 in whole red blood cells, using parasite LDH activity as an index of growth. Test compounds present at 2uM

Structure (SMILES)	Inhibition (Plasmodium falciparum [1])	Inhibition (HepG2)	Inhibition (Plasmodium falciparum [2])
O=C(NCCCCN1CCCC2c3ccc(O)cc3CCC21)c1ccc(-c2ccccc2)cc1 (stereo unspecified)	96%	32% and 26%	
Cc1cccc2nc(-c3ccc(-c4cccc(NC(=O)Nc5ccc(F)c(F)c5F)c4)cc3)[nH]c12	100%	40%	89%
CCOC(=O)/C(=N\OC(C)(C)C(=O)NCc1ccc(O)c(O)c1)c1csc(NC(c2ccccc2)(c2ccccc2)c2ccccc2)n1	100%	13%	99%
Cc1cnc(N)c(/C=C/c2cncc(C(=O)NCCc3ccc(Cl)cc3Cl)c2)c1.Cl		2%	100%
CC(C)(C)c1ccc(CNC(=O)c2ccc(-c3nc4cc(C(C)(C)C)ccc4[nH]3)cc2)cc1	96%	21%	49%
O=C([C@H]1CCCCN1c1ccc([N+](=O)[O-])c2ccccc12)N1CCN(c2ncccn2)CC1	97%	50%	5%
CN1CCC(N2CCC(Oc3cccc(C(=O)NCCCC4CCCC4)c3)CC2)CC1	100%	41%	48%
CC(C)Oc1cc2c(cc1NS(=O)(=O)c1ccc(-c3ccc(Cl)s3)cc1F)CCN(C)CC2.Cl	99%	23%	1%
COc1nc2c(CCN3CCC(NCc4ccc5c(n4)NC(=O)CO5)CC3)c(Cl)cnc2cc1F.Cl	99%	17%	40%
O=C(/C=C/c1ccc(Cl)c(Cl)c1)NC1CCC(CN2CCC(c3cc4ccccc4[nH]3)CC2)CC1 (stereo unspecified)	96%	19%	0%
CCn1c(-c2nonc2N)nc2c(-c3cccc(Cl)c3)ncc(OCCCNCCc3c[nH]cn3)c21.O=C(O)C(F)(F)F	100%	16%	98%
O=c1c2c([nH]c3cc(Cl)ccc13)CCCC2	96%	33%	73%
COc1ccc(-c2cccc(NC(=O)c3cccc(C#N)c3)c2)cc1CN1CCN(C)CC1.O=C(O)C(F)(F)F	91%	25%	16%
COc1ccc(-c2cc(C(=O)Nc3ccc4[nH]c(-c5ccccc5)nc4c3)[nH]n2)cc1.O=C(O)C(F)(F)F	90%	77%	78%
N#Cc1ccc(NC(=O)NC2CCN(CCCCCNC(=O)/C=C/c3ccc(Cl)c(Cl)c3)CC2)cc1	98%	15%	4%
CCOc1ccccc1CCNCC1CCN(CC2CCCCC2)CC1.O=C(O)C(F)(F)F	84%	35%	59%
C[C@@H](Oc1cc(-n2cnc3ccc(NC(=O)NC(C)(C)C)cc32)sc1C(N)=O)c1ccccc1Cl	95%	28%	97%
Cc1cccc2nc(-c3ccc(-c4cccc(NC(=O)NCc5cccc(F)c5)c4)cc3)[nH]c12	94%	27%	5%
Cc1cccc(CNc2nc(C)cc(N[C@@H](Cc3ccccc3)C(=O)NCCc3ccccc3)n2)c1.O=C(O)C(F)(F)F	99%	24%	85%
Cc1nccc2c(NC(=O)N[C@@H]3CCN(c4ncc(C(F)(F)F)cc4Br)C3)cccc12.Cl	96%	21%	27%
CC(C(=O)OCCOCn1cnc2c(=O)[nH]c(N)nc21)N(C)C(=O)OC(C)(C)C (stereo unspecified)	87%	28%	0%
O=c1ccc2ccc(F)cc2n1CCN1CCC(NCc2ccc(-c3ccccn3)s2)CC1	98%	0%	30%
O=C(NCC1CCN(Cc2ccc3c(c2)OCCO3)C1)c1cc(-c2ccccc2F)cs1.O=C(O)C(F)(F)F (stereo unspecified)	95%	18%	0%
CN1CCN(CCCSc2ccc3c(c2)ncn3-c2cc(OCc3ccccc3C(F)(F)F)c(C(N)=O)s2)CC1.O=CO	100%	28%	86%
COc1ccccc1NC(=O)CSc1nc2cccnc2n1-c1ccccc1OC	94%	0%	91%
COc1cc2ncnc(Nc3ccc(OCc4ccccc4Br)c(Cl)c3)c2cc1OC.Cl	96%	25%	6%
